# High-throughput results as filed in PubChem.
# Most compounds without a hit are left out; they make up all but 12% or so of the library.
# G9a inh = inhibitors of human histone lysine methyltransferase G9a | Potency, µM (series often up to 102 µM), for the others: top-dose activity, negative = inhibition, hits mostly inhibitors | 350,000 compounds, 8.8% hits | Q96KQ7 | G9a H3K9 monomethylation, AlphaScreen, 2 h; further: potency means the concentration at half of the fitted maximal effect; on the % scale 0 is the no-effect control and ±100 the full control effect; nearly all actives have a fitted effect of over 75% in size
# Target sequence (Q96KQ7 913-1193 limits assumed): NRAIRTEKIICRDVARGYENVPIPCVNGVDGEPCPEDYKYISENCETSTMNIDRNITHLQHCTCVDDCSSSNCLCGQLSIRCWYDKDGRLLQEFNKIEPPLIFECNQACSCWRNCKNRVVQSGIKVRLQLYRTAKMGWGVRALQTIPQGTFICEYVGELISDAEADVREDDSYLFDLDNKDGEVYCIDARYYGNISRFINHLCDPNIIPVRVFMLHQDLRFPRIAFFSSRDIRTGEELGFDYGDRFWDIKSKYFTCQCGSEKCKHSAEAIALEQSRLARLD
#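 Quantitative HTS format: methyltransferase activity on a biotin-tagged H3K9 peptide is measured by AlphaScreen, using a rabbit anti-monomethyl-H3K9 antibody with streptavidin donor and anti-IgG acceptor beads. Final levels are 20 nM enzyme, 500 nM peptide, 20 uM SAM; 2 h RT.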
# Sfp PPTase inh = inhibitors of Bacillus subtilis Sfp phosphopantetheinyl transferase | Q9F4F7 | Biochemical Sfp PPTase activity, qHTS | AID 1490 | 310,000 compounds, 3.5% hits | Potency, µM, for inactives: largest response in the series, negative = inhibition, usual class: inhibitors;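 further: the enzyme is Sfp with the accession as filed and its product quenches rhodamine fluorescence; potency means the concentration at half of the fitted maximal effect; 0% = enzyme reaction without inhibitor and -100% = no enzyme wells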
#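 With Hepes-Na pH 7.6 buffer containing 10 mM MgCl2, Sfp (15 nM) modified BHQ-2-YbbR (12.5 uM) using rhodamine-CoA (5 uM). Two reads 30 minutes apart at 525/598 nm yielded each well's rate.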
# HP1b chromo inh = blocks HP1-beta chromodomain binding to methylated histone tails | AID 540317 | 390,000 compounds, 0.56% hits | Potency, µM (top dose mostly 114 µM), for inactives: at the top dose activity change, negative = inhibition, usual class: inhibitors | P83916 | AlphaScreen HP1-beta / biotin-H3K9me3 peptide binding; further: potency means the concentration at half of the fitted maximal effect; nearly all actives have a fitted effect of over 70% in size
# Target sequence (P83916 whole entry, looked up): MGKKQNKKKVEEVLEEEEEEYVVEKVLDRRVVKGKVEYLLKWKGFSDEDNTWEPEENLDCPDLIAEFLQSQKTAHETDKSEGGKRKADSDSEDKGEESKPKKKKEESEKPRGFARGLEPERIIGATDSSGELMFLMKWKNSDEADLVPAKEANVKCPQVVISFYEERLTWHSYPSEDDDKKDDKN
#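 Compound inhibition of the preformed complex between 50 nM HP1-beta and 50 nM biotinylated H3K9me3 peptide was read by AlphaScreen. Buffer was PBS pH 7.4 with 0.01% Tween-20. Incubations ran 30 min at room temperature, with 10 ug/mL donor/acceptor beads.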
# BAZ2B block = BAZ2B (human) inhibition; 360,000 compounds, 4.4% hits; Q9UIF8; AlphaScreen BAZ2B-H3K14Ac peptide displacement; Potency, µM (series often up to 114 µM), for inactives: at the highest dose activity change, negative = inhibition, hits mostly inhibitors; further: potency means the concentration at half of the fitted maximal effect; on the % scale 0 is the no-effect control and ±100 the full control effect; nearly all actives have a fitted effect of over 60% in size
#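 Multi-concentration screen (max 110 uM) measuring displacement of acetylated histone H3 peptide from BAZ2B by AlphaScreen, using 50 nM protein, 50 nM peptide and 10 ug/mL streptavidin donor plus Ni-chelate acceptor beads.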
# JMJD2A Tudor inh = blocks the human JMJD2A Tudor domain; O75164; AlphaScreen JMJD2A-Tudor / H3K4me3 peptide binding; Potency, µM (top dose mostly 114 µM), for the others: at the highest dose activity change, negative = inhibition, usual class: inhibitors; 390,000 compounds, 4.4% hits; further: potency means the concentration at half of the fitted maximal effect; on the % scale 0 is the no-effect control and ±100 the full control effect; nearly all actives have a fitted effect of over 50% in size
# Sfp PPTase conf = Sfp phosphopantetheinyl transferase inhibition, confirmation. Sfp PPTase enzymatic assay, qHTS titration. Potency, µM (titrated, usually from 114 µM), for the others: at the highest dose activity change, negative = inhibition, hits mostly inhibitors. 380 compounds, 79% hits. shares compounds with Sfp PPTase inh;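 further: potency means the concentration at half of the fitted maximal effect; plate controls were uninhibited Sfp reaction for no effect and no enzyme control for full effect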
# Target sequence (Q9F4F7 whole entry, looked up): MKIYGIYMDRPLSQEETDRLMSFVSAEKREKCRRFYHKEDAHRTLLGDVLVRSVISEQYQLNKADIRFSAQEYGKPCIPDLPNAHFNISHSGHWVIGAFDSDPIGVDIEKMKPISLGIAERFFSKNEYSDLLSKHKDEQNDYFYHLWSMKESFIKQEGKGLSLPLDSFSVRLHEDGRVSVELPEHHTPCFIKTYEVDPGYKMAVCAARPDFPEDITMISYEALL
# Sfp gel assay = Inhibits B. subtilis Sfp phosphopantetheinylation; shares compounds with Sfp PPTase inh; purified Sfp, gel-based phosphopantetheinylation read-out; Potency, µM, actives largely listed as inhibitors; 210 compounds, 20% hits; AID 2707;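 active means potency below 100 µM; inconclusive means dose-dependent response but potency above 100 µM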;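 further: band intensities scaled against SCH202676 control wells before curve fitting; potency is an IC50 for inhibitors of Sfp transfer activity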
# The depositor's hits bear a star; i = inactive; ? = inconclusive; . = no result given; [ ] = remark or other dose. Unless noted, the call rests on the fitted dose curve; in most records, active means well fitted curve in the direction sought with a large enough effect; inconclusive means small, poorly fitted or top-dose-only effect, or another doubt; inactive means no such curve, though single readings can be large; an effect the other way counts as inactive or inconclusive.
SMILES,G9a inh,Sfp PPTase inh,HP1b chromo inh,BAZ2B block,JMJD2A Tudor inh,others
Nc1nc(-c2cccc(Br)c2)cs1,?,-19%,-6%,?,-33%,
OC(CN1CCNCC1)Cn1c2ccc(Br)cc2c2cc(Br)ccc21 (stereo not given),.,35µM*,.,.,.,Sfp PPTase conf=-9%;Sfp gel assay=i
CCn1nc(NS(=O)(=O)c2ccc([N+](=O)[O-])cc2)c2cc3cccc(C)c3nc21,18µM*,5%,-23%,?,?,
CCOC(=O)c1nn(-c2ccccc2)c(=O)c2c(N)scc12,1.6µM*,13µM*,22%,.,-34%[11.4 µM],Sfp PPTase conf=19µM*
O=C(Nc1ccccn1)[C@@H]1CCC(=O)N1C(=O)OCc1ccccc1,-44%[59 µM],-3%,33%,-3%,0%,
COCCn1c(SCCN2CCOCC2)nc2c1c(=O)[nH]c(=O)n2C,11µM*,13µM*,-16%,8%,-22%,
COc1cccc(Cn2c(=O)n(CC3CCC(C(=O)N4CCOCC4)CC3)c(=O)c3sccc32)c1 (stereo not given),18%[59 µM],.,129%,-1%,-19%,
COc1ccc(C=O)cc1CSc1ccccn1,.,-25%,29%,14%,3%,
Cc1cc(C)n(-c2nnc(NC(C)(C)C)nn2)n1,-16%,12%,4%,-10%,-9%,
Cc1nnc(NC(=O)CCS(=O)(=O)Cc2ccccc2)s1,?,-27%,-24%,-2%,3%,
Nc1ccc(C(=O)n2c3ccccc3c3ccccc32)cc1,8.9µM*,45µM*,25%,-2%,-21%,Sfp PPTase conf=?
CC(C)(C)c1ccc(OCCC(=O)NCCc2ccc(S(N)(=O)=O)cc2)cc1,?,20µM*,33%,-6%,-5%,Sfp PPTase conf=12%
c1csc(-c2nn3c(C4COc5ccccc5O4)nnc3s2)c1 (stereo not given),5µM*,7.9µM*,-35%,-3%,-32%,Sfp PPTase conf=24µM*
O=C(Nc1n[nH]c(=S)s1)c1ccc2ccccc2c1,.,?,15%,-27%,-15%,
COc1ccccc1NC(=O)C1=C(C)NC(SCC(=O)c2ccccc2)=C(C#N)C1c1ccco1 (stereo not given),?,?,11%,-1%,18%[11.4 µM],
NC(=O)c1c(NC(=O)CSc2nc3c(c(C(F)(F)F)n2)CCc2ccccc2-3)sc2c1CCCC2,?,11%,21%,9%,-4%,
CCOC(=O)c1ccc(NC(=O)c2c(NC(=O)CCC(=O)O)sc3c2CCCCC3)cc1,32µM*,11µM*,?,-31%,-34%,Sfp PPTase conf=12µM*;Sfp gel assay=i
O=C(c1ccccc1)N1CCN(C(=S)NCc2ccco2)CC1,-24%,35µM*,9%,.,-1%,Sfp PPTase conf=33µM*;Sfp gel assay=?
O=C1/C(=C/c2ccc(F)cc2)SC(=S)N1N1CCOCC1,35%[12.7 µM],-11%,-21%,-28%,-23%,
O=C(CC(Nc1ccccc1Cl)C(=O)O)c1ccccc1 (stereo not given),?,4µM*,27%,-34%,-14%,Sfp PPTase conf=13µM*;Sfp gel assay=?
CCOC(=O)C(C)Sc1nc2c(c(-c3cccs3)c1C#N)CCC2 (stereo not given),64%[59 µM],50µM*,182%,61%,122%,
CCN1CCN(c2cc(C)c3cc(NC(=O)c4ccc(Br)o4)ccc3n2)CC1,?,-1%,6%,71µM*,?,
Cc1ccc(S(=O)(=O)/N=C2\C(=O)c3ccccc3C([O-])=C2n2cc[n+](CCC(C)C)c2)cc1,?,6%,5%,-34%,-20%,
Cc1ccc(-c2nc(N)sc2CC(=O)OCC(=O)N2C(C)CCCC2C)cc1 (stereo not given),?,18µM*,-9%,?,-19%,Sfp PPTase conf=37µM*;Sfp gel assay=i
COc1cc(CNCc2cccnc2)ccc1OCC(=O)NC(C)(C)C,?,0%,33%,-34%,-20%,
SMILES,G9a inh,Sfp PPTase inh,HP1b chromo inh,BAZ2B block,JMJD2A Tudor inh,others
CCCn1c(N)c(C(=O)COC(=O)CCNS(=O)(=O)c2ccccc2F)c(=O)[nH]c1=O,12%[12.7 µM],.,10%,0%,-2%,
COc1cc(/C=N/n2cnnc2)ccc1OC(=O)c1ccncc1,?,22%,39%,.,-4%,
CCOC(=O)c1nn(-c2ccccc2C)c(=O)c2c(N)scc12,3.2µM*,3.2µM*,-16%,79µM*,18µM*,Sfp PPTase conf=15µM*
Clc1cc(Cl)c2nc(N3CCCCC3)sc2c1,?,10µM*,103%,141%,119%,Sfp PPTase conf=47µM*
Cc1nc(-c2cc(-c3nc(-c4ccc(C(C)(C)C)cc4)no3)no2)cs1,121%,40µM*,76%,4%,31%,Sfp PPTase conf=15µM*;Sfp gel assay=i
CCOC(=O)c1c(N)n(C2CC(C)(C)NC(C)(C)C2)c2nc3ccccc3nc12,8%,21%,32%,10%,-1%,
CC(C)c1ccc(Nc2c([N+](=O)[O-])c(=O)n(C)c3ccccc23)cc1,?,-1%,-9%,?,?,
COC(=O)c1c(NC(=O)COC(=O)c2ccc(Cl)cc2[N+](=O)[O-])sc2c1CCCCC2,8%[59 µM],10µM*,21%,-12%,-14%,Sfp PPTase conf=?
COc1ccc(C2NC(c3ccc(OC)cc3)C(C)C(=O)C2C)cc1 (stereo not given),29%,-10%,25%,6%,16%,
Cc1n[nH]c(=O)c2c(NC(=O)CSc3nc4ccccc4c(=O)n3-c3ccc(OC(F)F)cc3)oc(C)c12,4%[0.501 µM],.,10%,0%,-23%,
O=C(O)c1cccc(O)c1O,.,.,35%,.,?,
O=C1C(=C2CCCCC2)SC(=S)N1Cc1ccco1,35µM*,40µM*,-23%,?,56µM*,
CC(=NNc1nc2ccccc2s1)c1ccncn1,.,.,-16%,.,?,
CCc1c(C)sc(NC(=O)C2CCCCC2C(=O)O)c1C(N)=O (stereo not given),?,4.5µM*,?,-29%,?,Sfp PPTase conf=11µM*
Cc1ccc(/C(C#N)=C\c2ccc(N3CCOCC3)o2)cc1,2.5µM*,1.4µM*,?,79µM*,56µM*,Sfp PPTase conf=13µM*;Sfp gel assay=i
CC(=O)Nc1ccc(-c2csc(NC(=O)CN3C(=O)NC4(CCCC4)C3=O)n2)cc1,?,.,12%,-1%,1%,
CCOc1cc(C(N)=O)cc(Br)c1OCC,11%,?,16%,-35%,-17%,
Cc1ccc(S(=O)(=O)N2C(=O)C(c3ccccc3)SC2=Nc2ccccc2)cc1 (stereo not given),7.9µM*,20µM*,?,3%,-10%,
Cc1ccc(S(=O)(=O)N2CCN(Cc3cc(C(C)(C)C)ccc3O)CC2)cc1,-4%,22%,24%,-25%,?,
Cc1ccc(CN2CCN(/N=C/c3cccs3)CC2)cc1,?,-3%,?,45µM*,-25%[57.1 µM],
Fc1cccc(CN(C2=NCCN2)c2c(Cl)cccc2Cl)c1,?,.,10%,-3%,-29%,
COc1cc(/C=C(\C#N)c2nc3ccccc3s2)cc([N+](=O)[O-])c1O,16µM*,-29%,20µM*,13µM*,11µM*,
N#C/C(=C/c1ccc(N2CCCCCC2)o1)c1ccc(Cl)cc1,7.9µM*,5µM*,-35%,45µM*,40µM*,Sfp PPTase conf=19µM*
